Assay outcomes (PubChem BioAssay)
Shown is part of a subset that was picked to be rich in hits.
Pf Dd2 growth – Plasmodium falciparum Dd2 growth inhibition; P. falciparum Dd2 growth, SYBR Green, 72 h; hit rate 4.3% among 120,000; Potency, µM (doses to about 28.9 µM), without a hit: at the highest dose activity, negative = inhibition, most hits filed as inhibitors; AID 1347417; active = well fitted inhibition curve with a large enough effect;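 also: plate controls were DMSO vehicle for no effect and reference drug for full effect; nearly all actives have a fitted effect of over 65% in size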
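Infected erythrocytes (Dd2, 0.3% parasitemia, 2.5% hematocrit final) are added to compound in RPMI-1640/Albumax II medium, grown 72 h at 37C in low oxygen, then lysed with saponin/Triton-X containing SYBR Green and read by fluorescence.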
The depositor's hits bear a star; i = inactive; [ ] = remark or other dose. Potency is read from the fitted curve at half-maximal effect.

SMILES	Pf Dd2 growth
COc1ccccc1N=c1scc(-c2ccc(S(=O)(=O)N3CCCC3)cc2)n1C	10µM*
COc1ccccc1CN1COc2ccc3c(oc(=O)c4ccccc43)c2C1	0.562µM*
COCCc1nncn1C1CCN(S(=O)(=O)c2cc(F)ccc2F)CC1	i
Cc1ccc(C)c(C(=O)N2CCC3(CC2)N=C(c2ccccc2)NO3)c1	i
COC(=O)[C@@H](C)NC(=O)[C@H]1CN(C(=O)c2cccnc2)CCN1C(=O)c1cccs1	-5.2%[44.1 µM]
O=C(c1ccncc1)N1CCCC(COc2ccccc2C(=O)N2CCOCC2)C1 (stereo not drawn)	-4.6%
COc1ccc(C(=O)Nc2c(C(=O)c3ccc(F)cc3)oc3ccccc23)cc1	55.5%
COC(=O)[C@@H]1Cc2c([nH]c3ccccc23)[C@H]2C[C@@H](NCCc3cnc[nH]3)C[C@@H](c3ccccc3F)N21	i
Cc1nnc2n1CCC(N(C)C(=O)CCc1c[nH]c3ccccc13)CC2 (stereo not drawn)	i
Cn1ncc(N2CCC(NC(=O)c3ccsc3)CC2)cc1=O	-17.3%
OC(c1cccc(C(F)(F)F)c1)c1nc(Nc2cccc(Cl)c2)n[nH]1 (stereo not drawn)	7.94µM*
CCOC(=O)c1ccc(N2C(=O)c3[nH]nc(-c4ccc(C)cc4)c3C2c2cccs2)cc1 (stereo not drawn)	11.2µM*
CC(=O)Nc1ccc(CN2CCC3(Cc4ccccc4NC3=O)C2)cc1 (stereo not drawn)	i
COCCN1CC(CO)C2(CCN(C(=O)COc3cccc(C)c3)CC2)C1 (stereo not drawn)	i
Clc1ccc(-c2cnc([C@@H]3COCCN3Cc3ccccc3)[nH]2)s1	i
Cc1cccc(NC(=O)N2CCC(CC(=O)NCc3ccccc3)C2)c1C (stereo not drawn)	-12.7%
CC(C)NC(=O)N[C@H]1C[C@H]2C(=O)NC[C@@H](CCC(=O)N3CCCCC3)N2C1	8.2%[44.1 µM]
Cc1cccc(C(=O)N2C(C(=O)NCC(C)C)COC23CCN(C(=O)c2ccccc2C)CC3)c1 (stereo not drawn)	i
COc1ccc(Cn2c(=O)[nH]c3cc(C(=O)N4CCN(c5cc(C)ccc5C)CC4)ccc3c2=O)cc1	i
O=C(Nc1ccc2c(N3CCCC3)ncnc2c1)c1cc(F)ccc1F	3.16µM*
CN1CCC(CNc2nccc(C3(c4ccccc4Cl)CCNCC3)n2)C1 (stereo not drawn)	-7.3%
CC(C)NC(=O)C1c2ccccc2C(=O)N(Cc2ccco2)C12CCCCC2 (stereo not drawn)	-14.5%
c1cc(-c2ccco2)cc(-c2nc(C3CCOC3)no2)c1 (stereo not drawn)	12.6µM*
CNC(=O)CCn1ncc2cc(OC3CCc4cccc(-c5ccc(F)cc5)c43)ccc21 (stereo not drawn)	14.1µM*
COCc1noc([C@@H]2CN(S(=O)(=O)Cc3ccccc3F)C[C@H]2C(N)=O)n1	-0.2%
SMILES	Pf Dd2 growth
C[C@@H]1C(=O)O[C@H]2[C@H]1CC[C@@]1(C)Cc3sc(NS(=O)(=O)c4ccc(F)cc4F)nc3[C@@H](C)[C@H]21	i
COc1cncc(Nc2ncc(-c3cccc(F)c3)c3c2OCC3)c1	11.2µM*
CN(CC1CCOCC1)C(=O)Cc1cccc(Cl)c1	4.7%
Cc1nc(-c2c3n(c(=O)n(CC(=O)Nc4ccc(C)c(C)c4)c2=O)CCCC3)no1	-6.0%
O=C(O)C[C@@H]1CCN(C(=O)c2ccccc2)C[C@@H]1CCN1CCN(c2ccccn2)CC1	-8.0%
CCNC(=O)N[C@H]1C[C@@H](Cc2cc(-c3ccccc3)on2)C1(C)C	-15.9%[44.1 µM]
Clc1ccc(CNC2(Cc3cc(COc4ccccc4)on3)COC2)cc1	-29.7%[44.1 µM]
O=Cc1cccc(-c2cncc(C(=O)O)c2)c1	i
COCCNC(=O)c1ccc2nnc(-c3ccc(Cl)cc3Cl)n2c1	7.1%
CC(O)c1cc2n(n1)CCCN(C(=O)c1ccc(-c3nnn(C)n3)cc1)C2 (stereo not drawn)	-6.1%
COc1ccc(-n2nc(C(=O)NCCc3ccc(OC)c(OC)c3)c3c4ccccc4n(C)c3c2=O)cc1	3.16µM*
O=C(C1CCCCC1)N1CC(F)(F)C[C@H]1c1nnc(C2CC2)o1	6.5%
Cc1ccc(NC(=O)CCCn2nc(C)c3c(C)n(-c4ccccc4)nc3c2=O)cc1Cl	13.9%
COc1cccc(C(=O)NC2CCN(c3cnn(CC4CC4)c(=O)c3)CC2)c1OC	-25.5%
CC(C)(C)c1ccc(C(=O)Nc2c(C(=O)c3ccc(F)cc3)oc3ccccc23)cc1	8.91µM*
C[S+](=O)([O-])N1CCCC(c2nnc3n2CCNC3)C1 (stereo not drawn)	6.5%[44.1 µM]
CCNC(=O)N1CCCCCCNC(=O)[C@@H]2CCCC[C@@H]21	3.5%
CCc1ccc(C2CC(=O)Nc3c2c(C)nn3-c2nc(C)cc(C)n2)cc1 (stereo not drawn)	11.2µM*
CC[C@H]1CN(C(=O)NC(C)C)CC[C@H]1CC(=O)NCc1cccc2ccccc12	-24.2%[44.1 µM]
CCOC(=O)c1c(NC(=O)CS(=O)(=O)c2ccc(C)cc2)sc2c1CCCCC2	43.1%
COc1cc(C(=O)NC2CCN(c3cc(-c4ccc(F)cc4)[nH]n3)CC2)cc(OC)c1OC	-7.5%
O=C(Cc1c[nH]c2ncc(-c3ccccc3Oc3ccccc3)cc12)NCc1cccnc1	i
Cc1ccc(C)c(NC(=O)Cn2nc3c(cc2=O)CCCCC3)c1	-6.4%
COc1ccccc1NC(=O)C1c2ccccc2C(=O)N(Cc2ccccc2)C12CCCC2 (stereo not drawn)	11.2µM*
O=C(c1ccc(Cl)cc1)N1CCn2c(nn(-c3ccc(F)cc3F)c2=O)C1	4.5%
SMILES	Pf Dd2 growth
Cc1cc2c(c(=O)n(-c3ccc(F)cc3)c(=O)n2CC(=O)Nc2ccc(F)cc2)n1C	i
O=C(NCc1ccncc1)c1ccc2c(c1)OCCN(c1cccc(OC(F)(F)F)c1)C2	i
CC(C)(C)OC(=O)N1CCC(c2c(C(=O)N3CCC(c4ccccc4)C3)cnn2-c2cccc(Cl)c2)CC1 (stereo not drawn)	3.55µM*
COc1ccc(CN2C(=O)COC[C@H]2C(=O)Nc2ccc(F)c(F)c2)cc1OC	10.6%
Cn1nccc1C(=O)N1CCCCCCNC(=O)[C@@H]2C[C@@H](c3nc(Cc4ccccc4)no3)C[C@@H]21	-17.4%
NCc1ccccc1-c1ccc(O)cc1	5.0%[44.1 µM]
COC(=O)c1ccc2nc(C[C@@H]3C[C@@H](C(C)C)[C@H](CN(C)C)C=C3C)[nH]c2c1	12.6µM*
O=C1NCc2ccccc2CC12CCCN(Cc1ccc(F)cc1)C2 (stereo not drawn)	-24.6%
CNC(=O)N1CCCCCCn2c(nnc2-c2ccc(F)cc2)CC1	-12.2%
COc1ccccc1CCNC(=O)C1CC(=O)N(c2n[nH]c3cccc(F)c23)C1 (stereo not drawn)	-23.5%
CCc1ccc(S(=O)(=O)N2CC(F)(F)C[C@H]2c2nnc(C)o2)cc1	17.8%
CC(C)CN1C(=O)CO[C@H](c2ccc(NS(=O)(=O)c3cccc(F)c3)cc2)[C@H]1CO	i
CCNC(=O)N1CCC(c2noc(COc3ccc(C)cc3)n2)CC1	10µM*
CCNC(=O)[C@@H]1C[C@H](NC(=O)c2ccc[nH]2)CN1C(=O)CCn1cnnn1	-1.6%
CC(C)NC(=O)C1=NOC2CN(C(=O)C3CC3)CC12 (stereo not drawn)	10.6%[44.1 µM]
CC(C)OCCCNc1nc2c([S+](=O)([O-])c3ccc(Cl)cc3)nnn2c2ccccc12	9.9%
CN(C)S(=O)(=O)N1CCC2(CCCN(Cc3ccc(F)c(F)c3)C2=O)C1 (stereo not drawn)	-10.5%
Cc1cccc(C(=O)N2CCC3(CC2)CC(c2ccccc2)C(=O)N3)c1 (stereo not drawn)	-8.6%
